Laboratory results reported in PubChem BioAssay (NCATS).
Inconclusive results are not listed. Activity calls are given as the source filed them. Unless noted, calls follow the shape of the dose curve; as a rule, active = well fitted curve in the direction sought with a large enough effect; inconclusive = small, poorly fitted or top-dose-only effect, or another doubt; inactive = no such curve, though single readings can be large; an effect the other way counts as inactive or inconclusive.

Columns and labels:
[1] = biological target: Lysosomal acid glucosylceramidase (Homo sapiens) (UniProt P04062); assay: Glucocerebrosidase-p2 (AID 348; in the data active = potency below about 10 µM; also: potency is read from the fitted curve at half-maximal effect); conditions: purified GBA, blue fluorogenic substrate, 40 min
Method in brief: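 Compounds titrated from 0.6 nM upwards against 0.2 nM enzyme in pH 5.9 citric acid/KH2PO4, taurocholate, tween-20; blue fluorogenic substrate 80 uM, 40 min room temperature, stopped and read Ex 365/Em 440 for AC50.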

[2] = AP1 Signaling Pathway (AID 357; active = well fitted curve in either direction with a large enough effect, not every such curve was filed as active;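 also: ME-180 reporter cells stimulated with EGF at its EC50 level; % is scaled to controls: 0 for no effect and ±100 for the full control effect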); conditions: ME-180 AP-1-bla reporter, EGF-induced, beta-lactamase ratio, 5 h; at 7.69 µM (top of the series) unless noted
Method in brief: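 A ratiometric CCF4 readout (405 nm excitation; 460 and 530 nm emission) quantified AP-1-driven beta-lactamase in ME-180 cells after 5 h with compound and EC50 EGF; AC50 values were derived for activators and inhibitors.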

[3] = NFAT Signaling Pathway (AID 444; active = well fitted curve in either direction with a large enough effect, not every such curve was filed as active;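 also: carbachol stimulus at about its EC50 of 1 µM final; % is scaled to controls: 0 for no effect and ±100 for the full control effect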); conditions: Jurkat NFAT-bla M1, carbachol, beta-lactamase ratio, 5 h; at 7.69 µM (top of the series) unless noted
Method in brief: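 Jurkat cells carrying an NFAT-driven β-lactamase reporter and co-transfected muscarinic M1 receptor were treated with compound plus carbachol (1 uM final, an EC50 level) for 5 h at 37 °C. CCF4 loading followed for 1 h at RT; 460/530 nm ratio gave %activity.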

[4] = Stat Signaling Pathway (AID 446; active = well fitted curve in either direction with a large enough effect, not every such curve was filed as active;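 also: ME-180 cervical cancer cells given 40 pM IL-6 alongside compound; SIE-controlled beta-lactamase reporter measured as 460/530 nm FRET emission ratio; % is scaled to controls: 0 for no effect and ±100 for the full control effect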); conditions: ME-180 SIE beta-lactamase reporter, IL-6 stimulated, 5 h; at 7.69 µM (top of the series) unless noted
Method in brief: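 Reporter line: ME-180 cervical carcinoma, SIE-beta-lactamase. Treatment: compound with 40 pM IL-6, 5 hrs, 37 C, in low-serum OPTI-MEM with 10 mM HEPES pH 7.3. Detection: 460/530 nm fluorescence.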

[5] = biological target: Glucocorticoid receptor (Homo sapiens) (UniProt P04150); assay: GR-GFP Redistribution (AID 450;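 active = compounds whose dose series gives a full or clear partial fitted curve of increased nuclear translocation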; also: potency is read from the fitted curve at half-maximal effect); conditions: U2OS GR-GFP nuclear translocation, laser cytometry, 2 h
[6] = biological target: Glucocorticoid receptor (Homo sapiens) (UniProt P04150); assay: GR-EFC Redistribution (AID 451; calls by dose curve; also: potency is read from the fitted curve at half-maximal effect); conditions: CHO-K1 GR-EFC translocation, beta-gal luminescence, 2 h
Method in brief: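 CHO-K1 cells stably expressing nuclear-localized β-gal enzyme acceptor and GR fused C-terminally to the enzyme donor fragment; ligand-driven nuclear translocation restores β-gal by complementation. Compounds titrated up to 46 uM final, 2 h at 37 °C; luminescence read.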

[7] = biological target: Mitogen-activated protein kinase 10 (Mus musculus) (UniProt Q61831); assay: JNK3 AlphaScreen Assay (AID 530; active = well fitted curve in either direction with a large enough effect, not every such curve was filed as active;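 also: kinase came from lysate of stimulated human HepG2 cells; signal reports phosphorylation of biotinylated GST-cJun 1-79 at Ser73 with 10 µM ATP; % is scaled to controls: 0 for no effect and ±100 for the full control effect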); conditions: JNK3 lysate, c-Jun phosphorylation; series mostly up to 57.1 µM
Method in brief: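 Inhibitors reduce antibody binding to phosphorylated biotin-cJun, lowering AlphaScreen luminescence. Lysates from HepG2 cells pre-activated by IL-1beta plus TNF-alpha supplied JNK3; compounds were titrated.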

[8] = biological target: 3',5'-cyclic-AMP phosphodiesterase 4B (Homo sapiens) (UniProt Q07343); assay: qHTS Assay for Inhibitors of PDE-IV (AID 607; active = well fitted activation curve with a large enough effect in the main read-out, with a control signal flat, not every such curve was filed as active; also: % of control where 0% means no effect); conditions: HEK293 ACTOne CNG channel cells, membrane potential fluorescence; series mostly up to 22.9 µM
Method in brief: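 Cell-based read-out of cAMP via a modified cyclic nucleotide-gated channel and membrane potential dye (535/590 nm) in HEK293 cells expressing PDE4 endogenously. Compounds tested up to 22.9 uM final; 100 uM RO 20-1724 reference.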

[9] = biological target: Cytochrome P450 3A4 (Homo sapiens) (UniProt P08684); assay: qHTS Assay for Activators of Cytochrome P450 3A4 (AID 885); conditions: recombinant CYP3A4, Luciferin-PPXE luminescence, 60 min; series mostly up to 57.1 µM; also: nearly all actives have a fitted effect of over 65% in size
Method in brief: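 Signal was normalized against complete inhibition by 57 uM ketoconazole. The reaction used 20nM CYP3A4 with 25uM Luciferin-PPXE, 10-min compound preincubation and a 60-min NADPH-supported step at RT.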

[10] = qHTS Assay for Identification of Small Molecule Agonists for Hypoxia Response Element Signaling Pathway (AID 914; active = well fitted activation curve with a large enough effect in the signal ratio, with a control signal flat, not every such curve was filed as active; the % refers to the signal ratio; also: % of control where 0% means no effect); conditions: ME-180 (cervical carcinoma) HRE-bla reporter, beta-lactamase ratio, CoCl2, 17 h; activation: active compounds read high
Method in brief: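 HRE-bla ME-180 assay for agonist-like enhancement of an EC50 CoCl2 stimulus: 17 h at 37 degrees Celsius, CCF4 for 2.5 h, ratiometric 460/530 nm signal converted to %Activity and fitted to AC50.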

[11] = biological target: Dual specificity protein kinase CLK4 (Homo sapiens) (UniProt Q9HAZ1); assay: qHTS Assay for Inhibitors of CDC-like Kinase 4 (Kinase-Glo Assay) (AID 1770); conditions: recombinant Clk4, Kinase-Glo ATP depletion luminescence; series mostly up to 66.7 µM; also: nearly all actives have a fitted effect of over 65% in size; also: potency is read from the fitted curve at half-maximal effect
Method in brief: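 Recombinant human Clk4 (25 nM) phosphorylated RS repeat peptide (100 uM) with 1 uM ATP in Tris pH 7.5/MgCl2/EGTA/DTT/Triton buffer for 4.5 h at room temperature. Residual ATP was quantified by Kinase-Glo luciferase luminescence.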

[12] = biological target: Dual specificity protein kinase CLK4 (Homo sapiens) (UniProt Q9HAZ1); assay: qHTS Assay for Inhibitors of CDC-like Kinase 4 (ADP-Glo Assay) (AID 1771); conditions: recombinant CLK4, ADP-Glo luminescence; series mostly up to 80 µM; also: nearly all actives have a fitted effect of over 70% in size; also: potency is read from the fitted curve at half-maximal effect
Method in brief: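 25 nM Clk4 with 100 uM RS repeat peptide and 1 uM ATP (final) in buffer with 2 mM MgCl2, 0.5 mM EGTA, 2.5 mM DTT, 0.01% Triton X-100; 1 h at room temperature; ADP-Glo luminescence for ADP formed.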

[13] = biological target: Ubiquitin carboxyl-terminal hydrolase 1 (Homo sapiens) (UniProt O94782); assay: Inhibitors of USP1/UAF1: Pilot qHTS (AID 504865); conditions: purified USP1/UAF1, Ub-rhodamine cleavage fluorescence; series mostly up to 54.9 µM;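 also: rhodamine fluorescence freed from ubiquitin-rhodamine substrate followed over time; top concentration of the series differs between compounds; % is scaled to controls: 0 for no effect and ±100 for the full control effect; nearly all actives have a fitted effect of over 35% in size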
Method in brief: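 USP1/UAF1 complex (1nM) preincubated with compound 15 min at room temperature, then Ub-Rho substrate (150nM final) added. Fluorescence read kinetically at 480/540 nm, 6 reads every 60 seconds. Buffer: 50mM HEPES pH 7.8, 0.5mM EDTA, 0.1 mg/ml BSA, 1mM TCEP, 0.01% Tween-20.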

[14] = Primary qHTS for small molecule stabilizers of the endoplasmic reticulum resident proteome: Secreted ER Calcium Modulated Protein (SERCaMP) assay (AID 1508630); conditions: SH-SY5Y GLuc-SERCaMP (Gaussia luciferase released on ER calcium loss) secretion, thapsigargin, luminescence; series mostly up to 38.4 µM; also: % is scaled to controls: 0 for no effect and ±100 for the full control effect
Method in brief: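 GLuc-SERCaMP-expressing SH-SY5Y cells, pretreated 16 h with compound, are challenged with thapsigargin to empty ER calcium stores; after 4 h, coelenterazine is added directly to the medium and luminescence is imaged.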

[15] = biological target: Cytochrome P450 1A2 (Homo sapiens) (UniProt P05177); assay: p450-cyp1a2 (AID 410; calls by dose curve; also: potency is read from the fitted curve at half-maximal effect); conditions: recombinant CYP1A2, luciferin-ME demethylation, luminescence; series mostly up to 57 µM
Method in brief: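 20nM CYP1A2 with 100uM Luciferin-ME (at Km) in 100mM KPO4; compound preincubated 10 min, NADPH regeneration added, 60 min at room temperature. Luciferin quantified by luminescence after detection reagent; normalized to 57 uM furafylline.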

[16] = biological target: Cytochrome P450 2C9 (Homo sapiens) (UniProt P11712); assay: qHTS Assay for Inhibitors and Substrates of Cytochrome P450 2C9 (AID 883); conditions: recombinant CYP2C9, luciferin-H luminescence, 60 min; series mostly up to 57.1 µM; also: % is scaled to controls: 0 for no effect and ±100 for the full control effect; nearly all actives have a fitted effect of over 60% in size
Method in brief: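 A luminogenic readout tracked human CYP2C9 (10nM) converting deoxyluciferin (100uM, at KM) in 25mM KPO4 during 60 min at 37C with regenerated NADPH. Values normalized to 57uM sulphaphenazole as complete inhibition.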

[17] = biological target: Cytochrome P450 3A4 (Homo sapiens) (UniProt P08684); assay: qHTS Assay for Inhibitors and Substrates of Cytochrome P450 3A4 (AID 884); conditions: recombinant CYP3A4, Luciferin-PPXE luminescence; series mostly up to 57.1 µM; also: potency is read from the fitted curve at half-maximal effect; nearly all actives have a fitted effect of over 50% in size
Method in brief: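 20 nM human CYP3A4 with 25 uM Luciferin-PPXE (at KM) in 200 mM KPO4, preincubated 10 min with compound; NADPH regeneration started a 60 min RT reaction. Luciferin detected by luminescence, normalized to 57 uM ketoconazole as full inhibition.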

[18] = biological target: Cytochrome P450 2C19 (Homo sapiens) (UniProt P33261); assay: qHTS Assay for Inhibitors and Substrates of Cytochrome P450 2C19 (AID 899); conditions: recombinant CYP2C19, luciferin-H EGE luminescence; series mostly up to 57.1 µM; also: potency is read from the fitted curve at half-maximal effect; nearly all actives have a fitted effect of over 60% in size
Method in brief: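 NADPH-dependent conversion of Luciferin-H EGE (10uM, at KM) by 5nM enzyme in 50mM KPO4, 60 min at 37C following 10 min compound preincubation. Stopped with luciferin detection buffer; luminescence read after 20 min.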

Ubiquitin carboxyl-terminal hydrolase 1 (Homo sapiens), sequence (O94782 whole entry, looked up): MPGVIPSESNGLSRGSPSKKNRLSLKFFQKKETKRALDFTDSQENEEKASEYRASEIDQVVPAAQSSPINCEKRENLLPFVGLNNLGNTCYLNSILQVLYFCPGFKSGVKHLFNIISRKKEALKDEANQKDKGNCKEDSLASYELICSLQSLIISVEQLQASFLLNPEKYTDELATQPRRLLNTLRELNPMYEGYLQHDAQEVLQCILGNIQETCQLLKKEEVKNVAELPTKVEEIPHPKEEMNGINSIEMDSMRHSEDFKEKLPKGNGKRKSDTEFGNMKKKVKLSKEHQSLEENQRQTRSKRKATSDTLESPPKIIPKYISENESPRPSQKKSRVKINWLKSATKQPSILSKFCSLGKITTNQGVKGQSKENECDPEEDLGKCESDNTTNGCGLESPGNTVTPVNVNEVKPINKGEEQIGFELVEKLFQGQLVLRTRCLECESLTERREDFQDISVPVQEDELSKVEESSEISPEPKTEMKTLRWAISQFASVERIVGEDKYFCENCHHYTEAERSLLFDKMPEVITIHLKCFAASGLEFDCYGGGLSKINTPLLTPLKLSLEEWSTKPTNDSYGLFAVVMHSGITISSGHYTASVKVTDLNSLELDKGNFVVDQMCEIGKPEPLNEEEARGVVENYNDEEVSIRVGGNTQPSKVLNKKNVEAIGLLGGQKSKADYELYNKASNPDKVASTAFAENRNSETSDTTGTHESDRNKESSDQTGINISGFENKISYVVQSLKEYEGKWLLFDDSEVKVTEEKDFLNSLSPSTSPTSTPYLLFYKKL
Cytochrome P450 1A2 (Homo sapiens), sequence (P05177 whole entry, looked up): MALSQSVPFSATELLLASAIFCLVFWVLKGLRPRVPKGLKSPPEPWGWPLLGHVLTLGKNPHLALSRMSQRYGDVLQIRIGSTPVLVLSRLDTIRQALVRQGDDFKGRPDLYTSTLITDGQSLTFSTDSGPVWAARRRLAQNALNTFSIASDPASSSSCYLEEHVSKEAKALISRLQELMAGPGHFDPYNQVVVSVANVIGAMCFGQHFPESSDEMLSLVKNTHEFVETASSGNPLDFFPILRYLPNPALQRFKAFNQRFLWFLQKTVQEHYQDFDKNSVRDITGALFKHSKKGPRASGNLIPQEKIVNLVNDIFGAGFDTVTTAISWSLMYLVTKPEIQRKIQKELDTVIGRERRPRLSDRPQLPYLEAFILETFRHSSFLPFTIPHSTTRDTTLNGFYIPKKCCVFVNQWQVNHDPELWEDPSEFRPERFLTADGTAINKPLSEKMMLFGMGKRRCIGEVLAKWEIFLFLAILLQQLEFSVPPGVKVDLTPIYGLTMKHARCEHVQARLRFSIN
Glucocorticoid receptor (Homo sapiens), sequence (P04150 whole entry, looked up, the tested form may be a part): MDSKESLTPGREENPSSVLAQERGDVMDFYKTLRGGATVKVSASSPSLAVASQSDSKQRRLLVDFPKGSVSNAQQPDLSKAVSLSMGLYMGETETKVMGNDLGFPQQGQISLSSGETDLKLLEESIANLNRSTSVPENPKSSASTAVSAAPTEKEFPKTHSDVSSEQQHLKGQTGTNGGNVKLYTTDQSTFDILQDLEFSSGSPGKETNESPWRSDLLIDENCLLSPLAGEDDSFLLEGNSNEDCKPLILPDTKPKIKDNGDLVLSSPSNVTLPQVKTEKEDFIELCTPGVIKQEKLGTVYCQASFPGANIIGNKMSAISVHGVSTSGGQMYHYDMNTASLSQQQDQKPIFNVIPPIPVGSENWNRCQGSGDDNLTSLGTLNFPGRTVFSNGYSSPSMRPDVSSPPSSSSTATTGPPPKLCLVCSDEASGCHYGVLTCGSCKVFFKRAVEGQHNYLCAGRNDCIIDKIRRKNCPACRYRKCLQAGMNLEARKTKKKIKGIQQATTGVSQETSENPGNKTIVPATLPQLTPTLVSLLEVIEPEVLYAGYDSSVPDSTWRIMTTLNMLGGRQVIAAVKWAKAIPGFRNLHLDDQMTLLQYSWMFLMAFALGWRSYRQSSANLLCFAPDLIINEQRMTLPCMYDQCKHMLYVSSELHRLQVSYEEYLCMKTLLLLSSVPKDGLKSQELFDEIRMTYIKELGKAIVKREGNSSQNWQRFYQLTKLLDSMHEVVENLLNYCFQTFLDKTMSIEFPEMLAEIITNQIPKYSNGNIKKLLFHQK
Lysosomal acid glucosylceramidase (Homo sapiens), sequence (P04062 whole entry, looked up): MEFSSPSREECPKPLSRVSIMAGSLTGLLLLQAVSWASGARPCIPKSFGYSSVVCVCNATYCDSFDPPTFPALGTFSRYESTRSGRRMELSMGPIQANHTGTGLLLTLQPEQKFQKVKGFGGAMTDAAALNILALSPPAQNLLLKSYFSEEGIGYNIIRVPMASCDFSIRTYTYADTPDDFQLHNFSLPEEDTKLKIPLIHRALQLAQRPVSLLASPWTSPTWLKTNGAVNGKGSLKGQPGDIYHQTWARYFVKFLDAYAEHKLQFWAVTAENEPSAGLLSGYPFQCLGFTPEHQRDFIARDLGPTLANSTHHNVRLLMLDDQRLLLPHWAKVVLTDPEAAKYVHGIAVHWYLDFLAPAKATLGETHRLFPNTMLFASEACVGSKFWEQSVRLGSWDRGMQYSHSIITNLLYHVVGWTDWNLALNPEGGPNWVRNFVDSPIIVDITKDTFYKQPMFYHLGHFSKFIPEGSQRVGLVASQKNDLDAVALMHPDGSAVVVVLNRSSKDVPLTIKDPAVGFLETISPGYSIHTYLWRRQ
Cytochrome P450 3A4 (Homo sapiens), sequence (P08684 whole entry, looked up): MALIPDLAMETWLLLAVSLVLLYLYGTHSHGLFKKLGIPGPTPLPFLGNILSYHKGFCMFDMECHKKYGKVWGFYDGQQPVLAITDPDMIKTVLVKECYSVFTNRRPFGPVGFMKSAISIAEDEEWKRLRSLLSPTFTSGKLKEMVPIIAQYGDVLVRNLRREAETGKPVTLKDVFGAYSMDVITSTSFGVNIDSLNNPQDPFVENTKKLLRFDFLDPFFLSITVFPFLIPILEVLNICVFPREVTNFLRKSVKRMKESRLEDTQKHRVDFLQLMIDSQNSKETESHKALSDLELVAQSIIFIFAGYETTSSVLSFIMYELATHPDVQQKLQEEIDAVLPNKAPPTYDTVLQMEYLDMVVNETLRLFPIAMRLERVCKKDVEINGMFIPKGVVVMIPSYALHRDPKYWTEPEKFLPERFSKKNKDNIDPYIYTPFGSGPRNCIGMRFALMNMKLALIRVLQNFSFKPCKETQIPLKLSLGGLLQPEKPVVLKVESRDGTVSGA
Dual specificity protein kinase CLK4 (Homo sapiens), sequence (Q9HAZ1 whole entry, looked up): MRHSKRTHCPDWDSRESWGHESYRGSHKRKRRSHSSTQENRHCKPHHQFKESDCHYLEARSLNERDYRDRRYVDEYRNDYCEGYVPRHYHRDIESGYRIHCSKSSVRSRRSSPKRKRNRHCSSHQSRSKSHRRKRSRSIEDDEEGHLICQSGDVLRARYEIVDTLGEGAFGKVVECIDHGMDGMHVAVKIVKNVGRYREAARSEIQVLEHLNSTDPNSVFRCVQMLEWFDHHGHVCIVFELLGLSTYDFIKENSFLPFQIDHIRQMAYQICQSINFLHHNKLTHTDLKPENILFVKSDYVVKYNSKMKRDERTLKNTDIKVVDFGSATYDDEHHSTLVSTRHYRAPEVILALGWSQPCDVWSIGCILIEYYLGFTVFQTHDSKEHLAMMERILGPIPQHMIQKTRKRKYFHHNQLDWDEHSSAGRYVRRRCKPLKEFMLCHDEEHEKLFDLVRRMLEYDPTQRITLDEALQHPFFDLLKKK
3',5'-cyclic-AMP phosphodiesterase 4B (Homo sapiens), sequence (Q07343 whole entry, looked up): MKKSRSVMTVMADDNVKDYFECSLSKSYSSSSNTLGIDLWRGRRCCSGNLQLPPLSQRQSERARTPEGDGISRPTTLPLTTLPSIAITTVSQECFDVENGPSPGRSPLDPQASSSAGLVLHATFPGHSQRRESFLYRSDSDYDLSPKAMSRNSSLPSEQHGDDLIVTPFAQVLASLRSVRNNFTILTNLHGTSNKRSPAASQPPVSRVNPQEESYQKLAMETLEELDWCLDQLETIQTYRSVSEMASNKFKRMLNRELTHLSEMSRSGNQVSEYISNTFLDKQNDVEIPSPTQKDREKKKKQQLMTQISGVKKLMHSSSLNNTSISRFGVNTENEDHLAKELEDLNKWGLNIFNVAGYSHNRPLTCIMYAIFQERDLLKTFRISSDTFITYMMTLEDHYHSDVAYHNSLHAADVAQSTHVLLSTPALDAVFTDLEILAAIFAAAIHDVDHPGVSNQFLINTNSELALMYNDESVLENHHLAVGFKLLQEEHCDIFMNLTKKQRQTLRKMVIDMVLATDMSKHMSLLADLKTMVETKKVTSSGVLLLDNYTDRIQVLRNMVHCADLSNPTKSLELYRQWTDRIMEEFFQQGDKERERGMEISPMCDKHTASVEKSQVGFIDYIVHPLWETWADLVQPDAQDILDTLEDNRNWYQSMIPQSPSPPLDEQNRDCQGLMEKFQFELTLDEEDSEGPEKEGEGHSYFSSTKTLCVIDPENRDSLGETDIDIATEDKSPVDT
Cytochrome P450 2C19 (Homo sapiens), sequence (P33261 whole entry, looked up): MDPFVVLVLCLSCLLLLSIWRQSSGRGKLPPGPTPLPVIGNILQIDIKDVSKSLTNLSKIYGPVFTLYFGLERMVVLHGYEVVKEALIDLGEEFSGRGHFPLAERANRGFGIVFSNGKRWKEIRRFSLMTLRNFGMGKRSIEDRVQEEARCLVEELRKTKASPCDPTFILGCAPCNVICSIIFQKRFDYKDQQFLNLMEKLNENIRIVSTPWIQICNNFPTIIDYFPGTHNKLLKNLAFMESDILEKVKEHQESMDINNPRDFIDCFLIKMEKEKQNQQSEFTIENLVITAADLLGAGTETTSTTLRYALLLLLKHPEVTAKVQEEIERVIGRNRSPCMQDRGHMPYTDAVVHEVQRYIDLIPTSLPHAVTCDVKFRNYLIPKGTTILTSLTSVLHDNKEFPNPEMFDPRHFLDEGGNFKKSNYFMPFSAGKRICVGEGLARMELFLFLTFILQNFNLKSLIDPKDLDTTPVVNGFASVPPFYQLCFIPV

CN1CCN(c2ncnc3ccc(-c4cccnc4)cc23)CC1
active: Potency [11] 12.6 µM | Potency [12] 14.1 µM
inactive: Potency [1] > 11.4 µM | activity change, negative = inhibition [2] -5.19% | activity change, negative = inhibition [3] 17% | activity, negative = inhibition [4] 2.81% | Potency [5] > 46 µM | Potency [6] > 46 µM | Potency [7] | Potency [8] | Potency [9] | activation [10] -3.4% | Potency [13] | outcome [14]

CN(C)C(=O)c1ccc(-c2cc(NCc3cccs3)ncn2)cc1
active: Potency [11] 20 µM | Potency [12] 22.4 µM
inactive: Potency [1] > 11.4 µM | activity change, negative = inhibition [2] -17.2% | activity change, negative = inhibition [3] 3.58% | activity, negative = inhibition [4] 5.59% | Potency [5] > 46 µM | Potency [6] > 46 µM | Potency [7] | Potency [13] | outcome [14]

O=c1c(-c2cc(F)cc(F)c2)nc2cnc(N3CCOCC3)nc2n1CCc1ccccc1
inactive: Potency [1] > 11.4 µM | activity change, negative = inhibition [2] 29.6% | Potency [5] > 9.22 µM | Potency [6] > 46 µM | Potency [7] | Potency [8] | Potency [11] | Potency [12] | Potency [13] | outcome [14]
active: Potency [15] 2.51 µM

Cc1cnc(CNc2ccnc(-c3cccnc3)n2)cn1
active: Potency [15] 7.94 µM | Potency [17] 5.01 µM | Potency [11] 15.8 µM | Potency [12] 15.8 µM
inactive: Potency [1] > 11.4 µM | activity change, negative = inhibition [2] 16.6% | activity, negative = inhibition [4] 13.3% | Potency [5] > 46 µM | Potency [6] > 46 µM | Potency [7] | Potency [8] | activity change, negative = inhibition [16] 21.5% [at 2.29 µM] | Potency [9] | Potency [13] | outcome [14]

FC(F)(F)c1ccccc1-c1nccc(-n2ccnc2)n1
inactive: Potency [1] > 11.4 µM | activity change, negative = inhibition [2] -7.77% | activity change, negative = inhibition [3] 2.35% | activity, negative = inhibition [4] 0.859% | Potency [5] > 46 µM | Potency [6] > 46 µM | Potency [7] | Potency [13] | outcome [14]
active: Potency [11] 15.8 µM | Potency [12] 25.1 µM

COc1ccc(-c2nc3cnc(N(C)C)nc3n(-c3ccccc3)c2=O)cc1
inactive: Potency [1] > 11.4 µM | activity change, negative = inhibition [2] 0.239% | activity change, negative = inhibition [3] 3.47% | activity, negative = inhibition [4] 3.24% | Potency [5] > 9.22 µM | Potency [6] > 46 µM | Potency [7] | Potency [11] | Potency [12] | Potency [13] | outcome [14]

COCCn1c(=O)c(-c2cccc(Cl)c2)nc2cncnc21
active: Potency [15] 0.631 µM
inactive: Potency [1] > 11.4 µM | activity change, negative = inhibition [2] -9.58% | activity change, negative = inhibition [3] 12.1% | activity, negative = inhibition [4] -4.06% | Potency [5] > 9.22 µM | Potency [6] > 46 µM | Potency [7] | Potency [8] | Potency [9] | Potency [11] | Potency [12] | Potency [13] | outcome [14]

FC(F)(F)c1ccccc1-c1ccc2ncnc(NC3CC3)c2c1
active: Potency [15] 0.316 µM | Potency [17] 1.58 µM | Potency [18] 2 µM | Potency [11] 25.1 µM | Potency [12] 25.1 µM
inactive: Potency [1] > 11.4 µM | activity change, negative = inhibition [2] 10% | activity, negative = inhibition [4] -18.8% | Potency [5] > 46 µM | Potency [6] > 46 µM | Potency [7] | Potency [9] | Potency [13] | outcome [14]
